MARV entry inh: inhibitors of Marburg virus binding or entry into cells; Marburg virus pseudotype entry/binding inhibition, cell-based; Potency, µM (doses to about 49.2 µM), hits mostly inhibitors; hit rate 6.5% among 18,000; AID 720532
Lassa entry: inhibitors of Lassa virus binding or entry into cells; Lassa virus pseudotyped entry inhibition, cell-based qHTS; Potency, µM (top dose mostly 49.2 µM), usual class: inhibitors; hit rate 4.1% among 18,000; AID 720533
Numbers stand for hits; 0 = inactive; ? = inconclusive; - = no result given; ! = a repeat was not active; [ ] = another dose, or the depositor's remark. In the library only some 8.6% were active in any assay of this set; here they are far more common. Calls come from the whole dose curve; tested in HEK293 cells.

SMILES	MARV entry inh	Lassa entry
c1ccc2c(c1)SCc1c-2[nH]c2ccccc12	11µM	?
C=CC1(O)C(OC)=CC2C(=O)C1C(c1ccccc1)C2C (centres undefined)	0[8.59 µM]	-
CC(C)C1C(=O)N(Cc2cn(CCC3OCCCO3)nn2)CCS(=O)(=O)N1Cc1ccc(-c2ccc(F)cc2)cc1 (centres undefined)	?	0
COc1cc(=O)n2c(c1C(=O)N(C)Cc1nonc1C)CCN(Cc1cc(F)ccc1F)CC2	0	0
O=C(O[C@@H]1Cc2c(O)cc(O)cc2OC1c1ccc(O)c(O)c1)c1cc(O)c(O)c(O)c1 (some centres undefined)	13µM	0
C=C(C)CCN1C(=O)NC(c2cccc(C(F)(F)F)c2)C(C(=O)OC)=C1C (centres undefined)	0[8.59 µM]	0[8.59 µM]
COC(=O)CC=C[C@@H](C)[C@H](OC)c1c(Br)ccc2c1OCO2	?	0[8.59 µM]
CCCCCC(=O)N1C[C@@H](O)[C@H](n2cc(COC(=O)c3ccccc3)nn2)C[C@H]1c1ccc(OC)cc1	0	0
C[C@@H](C1=C(CCN(C)C)Cc2ccccc21)c1ccccn1	17.8µM	?
CC(C)=CCC12CC3[C@@H](O)C(C(=O)c4ccccc4)(C1=O)C(=O)C(CC=C(C)C)(C2=O)C3(C)C (some centres undefined)	0[8.59 µM]	-
CC(N)C(O)c1ccc(O)c(O)c1 (centres undefined)	11.2µM!	0
Cc1cc(=O)oc2cc(NC(=O)C(CCCCN)NC(=O)C(CC3CCCCC3)NC(=O)OCC3c4ccccc4-c4ccccc43)ccc12 (centres undefined)	0	0
COc1c2c(c(C(=O)/C=C/C(C)=C/c3ccccc3)c3c1OCO3)CCN(C)C2	15.8µM	0
O=C1NC(=O)C(c2cccc(Cl)c2)=C1Nc1ccc(Cl)c(C(=O)O)c1	0	0
O=C(CCCN1CCC(n2c(=S)[nH]c3ccccc32)CC1)c1ccc(F)cc1	?	0
CSCC[C@@H]1NC(=O)[C@@H]2CSCCS(=O)(=O)N2C1=O	0	0
O=C(CCl)c1ccc(Cl)cc1Cl	8.9µM	13µM
O=C(O)c1cc(O)c(O)c(O)c1	3.16µM	11.2µM
C#Cc1cccc(Nc2ncnc3cc(OCCOC)c(OCCOC)cc23)c1	0	?
NCCCCCCNS(=O)(=O)c1ccc2c(Cl)cccc2c1	13µM	28µM
O=C(NN=C1C[C@@H](O)[C@H](O)[C@H]2[C@@H]3C(=O)N(C4CCCCC4)C(=O)[C@@H]3CC[C@H]12)OCc1ccccc1	?	0[8.59 µM]
COc1ccc2c(c1)[C@@]1(OCCC=C[C@@H]1C)C(=O)N2Cc1ccccc1C(F)(F)F	0[8.59 µM]	0[8.59 µM]
O=C1[C@H]2[C@@H]3[C@@H](O)[C@H](O)CC(=NOCc4ccccc4)[C@@H]3CC[C@H]2C(=O)N1C[C@@H]1CCCO1	0[8.59 µM]	0[8.59 µM]
C#CCN1C(=O)[C@]2(O[C@H](COc3ccccc3)CC3=C2CCC3)c2ccccc21	0[8.59 µM]	-
CCOC(=O)OC[C@H]1O[C@H](c2cc(C)cc(C)c2)C=C[C@H]1OC(=O)OCC	0[8.59 µM]	0[8.59 µM]
SMILES	MARV entry inh	Lassa entry
Oc1[nH]c2ccccc2c1C=Nc1ccc(-n2cncn2)cc1	0	0
C[C@]12C[C@@](C)(C=C1C=Cc1ccc(C(F)(F)F)cc1)C(=O)C[C@H]2c1ccc(C(F)(F)F)cc1	0[8.59 µM]	0[8.59 µM]
CC(C)(C)c1ccc(C(O)CCCN2CCC(C(O)(c3ccccc3)c3ccccc3)CC2)cc1 (centres undefined)	?	15.8µM
O=C(OCc1cn([C@H]2C[C@H](c3ccccc3)N(CC3CCCCC3)C[C@H]2O)nn1)c1ccccc1	?	0
COC(=O)C1=C(C(=O)OC)[C@@H]2N(C)c3ccccc3[C@@]23C[C@@H](CO)N(C(=O)NC2CCCCC2)C3=N1	0[8.59 µM]	0[8.59 µM]
C=C1CCC(O)C/C1=C/C=C1\CCC[C@]2(C)[C@@H]([C@H](C)CCCC(C)C)CC[C@@H]12 (some centres undefined)	0	0
CCCNC[C@H](O)COc1ccccc1C(=O)CCc1ccccc1	8.9µM	0
CC(=O)OC[C@H]1O[C@H](C#Cc2ccc(C)cc2C)C=C[C@H]1OC(C)=O	0[8.59 µM]	?
Cc1ccccc1CNc1ncnc2c1ncn2[C@@H]1O[C@H](CO)[C@@H](O)[C@H]1O	0	0
C=C(C)[C@H]1O[C@H]2CC[C@@]3(C)[C@@](O)(CC[C@H]4[C@@H]5OC(C)(C)[C@H]6C[C@@H]7C(=C)Cc8c(Cl)cc9[nH]c(c5c9c8[C@@]76O)[C@@]43C)[C@]23O[C@@H]3[C@H]1O	?	25µM
CCOC(=O)CN1C(=O)[C@]2(O[C@H](COc3ccccc3)CC3=CCCC32)c2c(Br)cccc21 (some centres undefined)	0[8.59 µM]	-
C[C@@H]1CC[C@H]2C(=O)N(Cc3ccc(Cl)cc3)C[C@@H](O)CN2[C@@H]1c1ccc(Br)cc1	0[8.59 µM]	0[8.59 µM]
CCC(C)C(=O)OC1C[C@@]2(C)C(c3ccoc3)OC(=O)CC23OC2(C)OC34C(OC(=O)C(C)C)[C@]3(O)C(OC(=O)C5(C)OC5C)[C@]5(C)CC3(O)[C@](C)(C5CC(=O)OC)C14O2 (some centres undefined)	14µM	0
C[C@@H]1CC([C@H](O)CC2CC(=O)NC(=O)C2)C(=O)[C@@H](C)C1 (some centres undefined)	?	1µM
C=C(C)CN1CC[C@@]23c4c5ccc(O)c4O[C@H]2c2[nH]c4ccccc4c2C[C@]3(O)[C@@H]1C5	22µM	?
C=C(C)CCCN1C=C(C(C)=O)C(c2ccccc2)NC1=O (centres undefined)	0[8.59 µM]	0[8.59 µM]
COC(=O)c1c(C(=O)OC)c2c3cc(OC)c(OC)cc3ccn2c1C(=O)OC	0[8.59 µM]	-
NC(=NCc1ccccc1)NC(=O)c1nc(Cl)c(N)nc1N	25µM!	?
Cc1ccc(S(=O)(=O)N2CCC(=O)N([C@H](COCc3cccc(C(F)(F)F)c3)C(C)C)CC2)cc1	?	0
COc1cccc([C@H]2Oc3ccc(OC)cc3C(=NO[C@@H](C)CN3CCCCc4nc(C)c(C)cc43)[C@H]2O)c1	0[8.59 µM]	0[8.59 µM]
O[C@H]1C[C@H](c2ccccc2)N(CC2CCCCC2)C[C@H]1n1cc(C2CC2)nn1	0	0
CN1C(=O)c2ccccc2C1=O	0	0
FC(F)(F)CNc1nccc(-c2cnn3ncccc23)n1	0	-
COC(=O)C1=C(C)N(CC2CC2)C(=NCCc2cccnc2)NC1c1ccccc1 (centres undefined)	0[8.59 µM]	0[8.59 µM]
COC(=O)[C@H]1C[C@@]2(CC=C(C)C)C(=O)[C@@](CC=C(C)C)(C(=O)C(C(=O)c3ccccc3)=C2OC)C1(C)C	0[8.59 µM]	0[8.59 µM]
SMILES	MARV entry inh	Lassa entry
CCN(CC)Cc1ccc(Nc2ccnc3cc(Cl)ccc23)cc1O	1.8µM	?
CCC(=O)OC1(C)C(=O)C=C2C=C(/C=C/COC)OC=C2C1=O (centres undefined)	0	0
CC(C)(C)[C@]1(O)CCN2C[C@H]3c4ccccc4CCc4cccc(c43)[C@@H]2C1	11.2µM	?
O=c1oc2ccccc2c(O)c1Cc1c(O)c2ccccc2oc1=O	0	7.9µM!
COC(=O)C1=C2CCO[C@@H]2[C@H]2[C@@H](C)[C@H](OC)c3ccccc3[C@H]12	0[8.59 µM]	0[8.59 µM]
C=CCN1CC[C@]23c4c5ccc(O)c4OC2C(=O)CC[C@]3(O)C1C5 (some centres undefined)	0	0
CC(C)=CCCC1(C)C=Cc2c(O)c3c(c(CC=C(C)C)c2O1)OC12C(=CCCC1C(C)(C)O[C@@]2(C/C=C(\C)C(=O)O)C(=O)O)C3=O (some centres undefined)	0	0
CC(CCN1CCCCc2nc(C)c(C)cc21)=NO[C@@H](C)CN1CCCCc2nc(C)c(C)cc21	0[8.59 µM]	-

Compound activity: PubChem BioAssay, National Center for Advancing Translational Sciences (NCATS)
